Among the data in ChEMBL document CHEMBL2218924, “A broad activity screen in support of a chemogenomic map for kinase signalling research and drug discovery” (Biochem J, 2013) are residual activity values, retold here.

Experiment [1] concerns the target T1, Muscle, skeletal receptor tyrosine-protein kinase (Homo sapiens) (UniProt O15146).
T1 sequence (whole entry): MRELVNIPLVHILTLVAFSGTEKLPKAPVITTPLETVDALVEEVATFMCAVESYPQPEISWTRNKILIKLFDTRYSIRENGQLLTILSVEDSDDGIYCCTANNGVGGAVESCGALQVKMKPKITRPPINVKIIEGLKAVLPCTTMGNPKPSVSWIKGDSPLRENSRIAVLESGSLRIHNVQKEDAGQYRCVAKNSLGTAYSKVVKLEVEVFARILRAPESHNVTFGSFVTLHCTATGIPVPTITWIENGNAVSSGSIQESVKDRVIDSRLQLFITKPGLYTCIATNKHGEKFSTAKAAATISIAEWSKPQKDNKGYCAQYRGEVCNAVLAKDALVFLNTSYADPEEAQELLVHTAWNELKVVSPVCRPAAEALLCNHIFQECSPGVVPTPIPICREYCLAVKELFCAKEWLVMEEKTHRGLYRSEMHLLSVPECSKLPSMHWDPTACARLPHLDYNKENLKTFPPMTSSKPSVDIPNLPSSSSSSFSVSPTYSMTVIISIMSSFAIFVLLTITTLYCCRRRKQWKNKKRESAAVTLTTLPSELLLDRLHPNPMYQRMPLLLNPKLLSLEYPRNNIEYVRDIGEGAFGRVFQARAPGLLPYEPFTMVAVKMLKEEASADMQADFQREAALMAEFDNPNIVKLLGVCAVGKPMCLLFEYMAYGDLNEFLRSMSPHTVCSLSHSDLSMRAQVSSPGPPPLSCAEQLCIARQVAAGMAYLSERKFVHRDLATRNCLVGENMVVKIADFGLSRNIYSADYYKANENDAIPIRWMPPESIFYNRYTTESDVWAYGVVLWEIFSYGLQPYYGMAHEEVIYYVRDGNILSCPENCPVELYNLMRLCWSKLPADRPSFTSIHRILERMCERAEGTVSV
The note with it: at 1 µM.

The target of experiment [2] is T1, Muscle, skeletal receptor tyrosine-protein kinase (Homo sapiens). The note with it: at 10 µM.
Experiment [3] deals with T2, Serine/threonine-protein kinase Nek11 (Homo sapiens) (UniProt Q8NG66).
T2 sequence (whole entry): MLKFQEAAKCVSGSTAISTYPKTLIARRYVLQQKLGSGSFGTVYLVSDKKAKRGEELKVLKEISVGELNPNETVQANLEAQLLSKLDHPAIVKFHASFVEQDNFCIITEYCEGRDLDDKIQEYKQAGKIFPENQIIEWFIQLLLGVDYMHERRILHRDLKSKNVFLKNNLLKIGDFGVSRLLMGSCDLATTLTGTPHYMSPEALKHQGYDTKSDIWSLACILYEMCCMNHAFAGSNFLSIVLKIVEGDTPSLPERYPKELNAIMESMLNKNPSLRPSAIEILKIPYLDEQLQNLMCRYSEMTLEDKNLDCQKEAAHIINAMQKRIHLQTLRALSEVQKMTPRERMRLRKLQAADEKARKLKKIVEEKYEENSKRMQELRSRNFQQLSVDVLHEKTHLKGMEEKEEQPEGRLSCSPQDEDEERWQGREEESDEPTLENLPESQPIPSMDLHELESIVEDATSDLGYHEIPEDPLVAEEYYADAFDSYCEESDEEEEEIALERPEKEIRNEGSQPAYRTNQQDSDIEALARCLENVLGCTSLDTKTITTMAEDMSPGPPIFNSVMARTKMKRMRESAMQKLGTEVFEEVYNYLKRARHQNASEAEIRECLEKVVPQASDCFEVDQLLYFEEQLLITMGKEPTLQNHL
The note with it: at 1 µM.

The target in experiment [4] is T2, Serine/threonine-protein kinase Nek11 (Homo sapiens). The note with it: at 10 µM.
Experiment [5] concerns the target T3, Serine/threonine-protein kinase Nek2 (Homo sapiens) (UniProt P51955).
T3 sequence (whole entry): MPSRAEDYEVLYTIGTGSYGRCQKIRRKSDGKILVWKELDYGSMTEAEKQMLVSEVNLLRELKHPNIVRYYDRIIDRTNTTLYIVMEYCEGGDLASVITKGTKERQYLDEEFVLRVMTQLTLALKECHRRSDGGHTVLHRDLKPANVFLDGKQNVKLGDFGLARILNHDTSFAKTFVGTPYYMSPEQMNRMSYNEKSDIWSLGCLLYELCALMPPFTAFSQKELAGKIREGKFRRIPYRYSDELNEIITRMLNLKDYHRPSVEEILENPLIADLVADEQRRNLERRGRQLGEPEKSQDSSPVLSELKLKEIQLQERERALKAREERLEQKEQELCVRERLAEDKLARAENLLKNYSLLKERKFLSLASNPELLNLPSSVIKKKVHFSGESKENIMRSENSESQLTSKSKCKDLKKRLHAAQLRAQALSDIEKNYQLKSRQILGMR
The conditions noted are these: at 1 µM.

The target in experiment [6] is T3, Serine/threonine-protein kinase Nek2 (Homo sapiens). The conditions noted are these: at 10 µM.
In experiment [7] the target is T4, Serine/threonine-protein kinase Nek3 (Homo sapiens) (UniProt P51956).
T4 sequence (whole entry): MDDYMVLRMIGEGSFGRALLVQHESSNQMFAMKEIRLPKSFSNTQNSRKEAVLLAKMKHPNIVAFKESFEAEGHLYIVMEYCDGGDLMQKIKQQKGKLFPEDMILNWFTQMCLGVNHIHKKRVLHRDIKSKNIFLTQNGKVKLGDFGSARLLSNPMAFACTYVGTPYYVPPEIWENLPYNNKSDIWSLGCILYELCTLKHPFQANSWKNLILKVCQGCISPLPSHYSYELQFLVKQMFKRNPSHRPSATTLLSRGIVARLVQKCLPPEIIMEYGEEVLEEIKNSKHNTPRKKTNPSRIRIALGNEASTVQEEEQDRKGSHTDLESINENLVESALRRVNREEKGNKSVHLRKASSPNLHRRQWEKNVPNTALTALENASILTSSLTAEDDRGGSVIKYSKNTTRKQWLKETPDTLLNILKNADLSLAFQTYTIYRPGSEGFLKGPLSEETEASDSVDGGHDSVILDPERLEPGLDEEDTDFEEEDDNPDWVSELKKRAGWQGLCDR
The note with it: at 1 µM.

The target in experiment [8] is T4, Serine/threonine-protein kinase Nek3 (Homo sapiens). The note with it: at 10 µM.
Experiment [9] deals with Serine/threonine-protein kinase tousled-like 2 (Homo sapiens) (UniProt Q86UE8). The note with it: at 1 µM.
For experiment [10] the target is unchanged. The note with it: at 10 µM.
Experiment [11] deals with T5, Testis-specific serine/threonine-protein kinase 1 (Homo sapiens) (UniProt Q9BXA7).
T5 sequence (whole entry): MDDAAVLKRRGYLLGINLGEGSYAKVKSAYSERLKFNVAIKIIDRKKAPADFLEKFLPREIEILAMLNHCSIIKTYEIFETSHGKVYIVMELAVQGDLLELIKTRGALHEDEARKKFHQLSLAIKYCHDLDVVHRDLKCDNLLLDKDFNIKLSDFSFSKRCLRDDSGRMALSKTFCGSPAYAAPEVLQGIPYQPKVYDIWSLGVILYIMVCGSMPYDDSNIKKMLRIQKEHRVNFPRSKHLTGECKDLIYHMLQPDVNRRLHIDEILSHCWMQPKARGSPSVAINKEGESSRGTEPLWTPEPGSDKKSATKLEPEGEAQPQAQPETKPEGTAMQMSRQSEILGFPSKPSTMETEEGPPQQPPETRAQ
The conditions noted are these: at 1 µM.

In experiment [12] the target is T5, Testis-specific serine/threonine-protein kinase 1 (Homo sapiens). The conditions noted are these: at 10 µM.
Experiment [13] addresses T6, Testis-specific serine/threonine-protein kinase 2 (Homo sapiens) (UniProt Q96PF2).
T6 sequence (whole entry): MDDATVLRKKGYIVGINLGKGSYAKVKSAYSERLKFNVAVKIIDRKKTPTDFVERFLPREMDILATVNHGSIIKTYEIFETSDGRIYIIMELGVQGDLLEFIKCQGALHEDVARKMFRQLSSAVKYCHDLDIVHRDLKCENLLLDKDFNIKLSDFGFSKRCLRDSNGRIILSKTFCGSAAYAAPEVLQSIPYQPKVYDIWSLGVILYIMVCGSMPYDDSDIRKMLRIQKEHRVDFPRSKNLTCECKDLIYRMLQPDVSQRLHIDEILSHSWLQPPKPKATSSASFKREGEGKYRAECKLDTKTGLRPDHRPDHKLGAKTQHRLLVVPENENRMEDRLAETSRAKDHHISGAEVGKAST
The note with it: at 10 µM.

Experiment [14] has as its target T7, Tyrosine-protein kinase Tec (Homo sapiens) (UniProt P42680).
T7 sequence (whole entry): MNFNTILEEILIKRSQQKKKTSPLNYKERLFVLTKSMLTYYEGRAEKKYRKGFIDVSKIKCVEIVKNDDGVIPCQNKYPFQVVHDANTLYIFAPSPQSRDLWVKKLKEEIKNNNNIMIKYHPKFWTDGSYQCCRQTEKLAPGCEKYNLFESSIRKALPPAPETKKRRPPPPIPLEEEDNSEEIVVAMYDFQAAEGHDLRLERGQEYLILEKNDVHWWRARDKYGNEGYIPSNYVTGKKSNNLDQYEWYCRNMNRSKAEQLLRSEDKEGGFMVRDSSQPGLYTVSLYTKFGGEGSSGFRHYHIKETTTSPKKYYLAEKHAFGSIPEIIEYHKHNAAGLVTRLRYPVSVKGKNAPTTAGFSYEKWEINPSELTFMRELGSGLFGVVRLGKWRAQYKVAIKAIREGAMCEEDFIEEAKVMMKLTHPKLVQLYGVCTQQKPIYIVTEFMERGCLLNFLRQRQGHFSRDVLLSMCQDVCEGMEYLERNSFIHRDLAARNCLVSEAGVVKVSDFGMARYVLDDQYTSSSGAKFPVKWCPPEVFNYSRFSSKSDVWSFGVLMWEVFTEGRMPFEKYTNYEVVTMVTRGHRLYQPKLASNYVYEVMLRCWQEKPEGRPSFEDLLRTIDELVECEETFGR
The note with it: at 1 µM.

For experiment [15], the target named is T7, Tyrosine-protein kinase Tec (Homo sapiens). The conditions noted are these: at 10 µM.
For experiment [16], the target named is Angiopoietin-1 receptor (Homo sapiens) (UniProt Q02763). The note with it: at 10 µM.
Experiment [17] has as its target High affinity nerve growth factor receptor (Homo sapiens) (UniProt P04629). The conditions noted are these: at 1 µM.
For experiment [18] the target is unchanged. The conditions noted are these: at 10 µM.
In experiment [19] the target is BDNF/NT-3 growth factors receptor (Homo sapiens) (UniProt Q16620). The note with it: at 1 µM.
In experiment [20] the target is Angiopoietin-1 receptor (Homo sapiens) (UniProt Q02763). The note with it: at 1 µM.

Chain of Angiopoietin-1 receptor (Homo sapiens) (Q02763 whole entry): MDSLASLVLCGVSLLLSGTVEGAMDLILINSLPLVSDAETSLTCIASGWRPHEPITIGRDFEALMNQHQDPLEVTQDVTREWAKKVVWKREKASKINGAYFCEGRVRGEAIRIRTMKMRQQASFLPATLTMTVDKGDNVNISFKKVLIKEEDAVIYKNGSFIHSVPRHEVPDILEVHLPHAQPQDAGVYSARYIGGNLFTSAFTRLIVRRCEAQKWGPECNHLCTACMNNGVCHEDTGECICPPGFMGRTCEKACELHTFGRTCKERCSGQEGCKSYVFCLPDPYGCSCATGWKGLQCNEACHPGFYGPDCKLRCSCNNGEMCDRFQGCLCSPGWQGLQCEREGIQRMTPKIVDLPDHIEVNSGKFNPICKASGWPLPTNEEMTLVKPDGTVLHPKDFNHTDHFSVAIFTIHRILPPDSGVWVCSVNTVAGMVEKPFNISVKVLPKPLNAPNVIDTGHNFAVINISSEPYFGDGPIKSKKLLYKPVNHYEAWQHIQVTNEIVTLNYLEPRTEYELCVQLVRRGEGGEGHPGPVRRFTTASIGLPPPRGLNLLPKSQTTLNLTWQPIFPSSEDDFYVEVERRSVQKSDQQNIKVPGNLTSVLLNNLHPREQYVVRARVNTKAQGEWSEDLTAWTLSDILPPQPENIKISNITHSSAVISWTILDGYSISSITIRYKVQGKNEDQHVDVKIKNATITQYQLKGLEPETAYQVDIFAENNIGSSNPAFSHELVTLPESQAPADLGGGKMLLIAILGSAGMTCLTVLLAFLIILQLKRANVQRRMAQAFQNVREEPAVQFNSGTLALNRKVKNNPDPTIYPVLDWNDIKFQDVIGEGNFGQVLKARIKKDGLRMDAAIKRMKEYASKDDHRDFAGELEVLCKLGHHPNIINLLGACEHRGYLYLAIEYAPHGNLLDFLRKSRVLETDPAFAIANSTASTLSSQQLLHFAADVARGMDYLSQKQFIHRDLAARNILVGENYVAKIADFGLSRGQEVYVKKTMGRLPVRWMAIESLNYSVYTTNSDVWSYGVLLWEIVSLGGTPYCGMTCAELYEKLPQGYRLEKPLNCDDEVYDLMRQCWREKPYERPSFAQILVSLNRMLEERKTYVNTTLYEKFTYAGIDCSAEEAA
Chain of High affinity nerve growth factor receptor (Homo sapiens) (P04629 33-796 limits assumed): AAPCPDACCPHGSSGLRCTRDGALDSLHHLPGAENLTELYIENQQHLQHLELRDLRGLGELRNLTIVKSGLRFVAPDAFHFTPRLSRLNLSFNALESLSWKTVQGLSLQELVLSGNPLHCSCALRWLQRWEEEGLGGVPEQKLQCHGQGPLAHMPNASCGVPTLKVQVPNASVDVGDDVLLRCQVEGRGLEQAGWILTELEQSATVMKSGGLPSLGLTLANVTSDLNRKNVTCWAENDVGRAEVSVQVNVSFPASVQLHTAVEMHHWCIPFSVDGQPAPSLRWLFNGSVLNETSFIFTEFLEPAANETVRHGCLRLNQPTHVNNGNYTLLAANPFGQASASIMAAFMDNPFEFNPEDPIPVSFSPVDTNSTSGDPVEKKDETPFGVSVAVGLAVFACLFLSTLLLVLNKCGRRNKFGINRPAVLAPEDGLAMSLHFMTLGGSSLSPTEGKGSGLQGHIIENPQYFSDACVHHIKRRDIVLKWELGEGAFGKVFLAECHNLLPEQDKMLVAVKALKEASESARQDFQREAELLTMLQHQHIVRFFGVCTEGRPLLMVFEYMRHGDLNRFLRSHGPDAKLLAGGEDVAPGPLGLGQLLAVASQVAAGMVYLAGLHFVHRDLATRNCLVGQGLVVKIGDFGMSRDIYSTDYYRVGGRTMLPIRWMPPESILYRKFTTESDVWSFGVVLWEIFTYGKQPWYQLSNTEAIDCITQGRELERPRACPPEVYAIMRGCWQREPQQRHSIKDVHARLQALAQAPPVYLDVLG
Chain of Serine/threonine-protein kinase tousled-like 2 (Homo sapiens) (Q86UE8 whole entry, looked up): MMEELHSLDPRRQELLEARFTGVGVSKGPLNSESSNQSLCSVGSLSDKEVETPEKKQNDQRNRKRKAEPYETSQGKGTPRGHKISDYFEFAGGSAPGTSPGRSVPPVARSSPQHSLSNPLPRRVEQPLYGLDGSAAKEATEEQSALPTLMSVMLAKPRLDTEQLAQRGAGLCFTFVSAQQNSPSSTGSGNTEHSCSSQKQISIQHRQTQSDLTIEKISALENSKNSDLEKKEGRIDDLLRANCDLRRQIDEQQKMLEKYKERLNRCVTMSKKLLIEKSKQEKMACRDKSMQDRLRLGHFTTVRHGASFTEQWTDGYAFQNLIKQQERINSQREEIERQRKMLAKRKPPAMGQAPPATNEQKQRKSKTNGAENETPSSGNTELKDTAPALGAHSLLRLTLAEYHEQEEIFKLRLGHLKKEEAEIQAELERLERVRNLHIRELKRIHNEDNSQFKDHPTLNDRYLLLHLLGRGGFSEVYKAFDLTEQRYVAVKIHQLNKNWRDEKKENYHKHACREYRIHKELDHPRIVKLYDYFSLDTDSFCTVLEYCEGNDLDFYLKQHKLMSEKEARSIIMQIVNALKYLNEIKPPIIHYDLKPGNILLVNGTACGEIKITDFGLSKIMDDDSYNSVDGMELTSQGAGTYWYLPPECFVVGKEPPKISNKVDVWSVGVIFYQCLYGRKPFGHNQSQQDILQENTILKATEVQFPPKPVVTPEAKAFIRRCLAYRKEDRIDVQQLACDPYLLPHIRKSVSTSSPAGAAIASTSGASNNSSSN
Chain of BDNF/NT-3 growth factors receptor (Homo sapiens) (Q16620 32-822 limits assumed): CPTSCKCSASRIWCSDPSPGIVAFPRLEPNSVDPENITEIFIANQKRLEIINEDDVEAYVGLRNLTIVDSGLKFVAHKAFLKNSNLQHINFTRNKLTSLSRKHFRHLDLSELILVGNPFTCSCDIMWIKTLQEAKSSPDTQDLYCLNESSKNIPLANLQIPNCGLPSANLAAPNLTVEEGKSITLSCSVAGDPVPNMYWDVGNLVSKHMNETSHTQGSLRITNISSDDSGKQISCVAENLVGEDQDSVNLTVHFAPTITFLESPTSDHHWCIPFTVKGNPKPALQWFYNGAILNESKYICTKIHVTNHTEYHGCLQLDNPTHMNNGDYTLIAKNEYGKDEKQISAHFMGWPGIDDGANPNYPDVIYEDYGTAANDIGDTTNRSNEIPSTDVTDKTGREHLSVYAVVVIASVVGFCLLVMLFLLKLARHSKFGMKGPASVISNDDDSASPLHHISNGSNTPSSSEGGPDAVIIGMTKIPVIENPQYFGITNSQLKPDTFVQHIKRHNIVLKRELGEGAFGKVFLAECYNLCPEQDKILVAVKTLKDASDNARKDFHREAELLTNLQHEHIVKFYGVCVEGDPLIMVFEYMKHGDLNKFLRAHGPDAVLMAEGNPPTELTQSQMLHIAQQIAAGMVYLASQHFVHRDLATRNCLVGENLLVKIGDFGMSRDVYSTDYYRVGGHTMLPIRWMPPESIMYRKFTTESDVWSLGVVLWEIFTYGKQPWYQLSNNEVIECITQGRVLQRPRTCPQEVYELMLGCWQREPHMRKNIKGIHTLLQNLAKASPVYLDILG

One may read the residual activity as the signal under treatment as a percentage of the control signal. Regarding `O=C1C(Cl)=C(N2C(=O)CCC2=O)C(=O)c2ccccc21`, the residual activity was 76% in experiment [1]; 84% in experiment [2]; 41% in experiment [3]; 33% in experiment [4]; 93% in [5]; 89% in [6]. Further, the residual activity was 74% in [7]; 87% in experiment [8]; 94% in [9]; 95% in experiment [10]; 101% in experiment [11]; 79% in experiment [12]. For the same compound, the residual activity is 80% in [13]; 90% in [14]; 79% in experiment [15]; 71% in experiment [16]; 89% in [17]; 68% in experiment [18]. In addition, in [19], the residual activity was 85%.
As for `NC(=O)Nc1sc(-c2ccc(F)cc2)cc1C(N)=O`, the residual activity in [1] came out at 62%; in [2] it was 15%; in experiment [3], 25%; in [4], 5%; in experiment [5], 87%; in [6] it was 58%. In addition, the residual activity stood at 69% in experiment [7]; 48% in [8]; 72% in [9]; 27% in [10]; 62% in experiment [11]; 27% in [12]. In addition, the residual activity in [13] was found to be 54%; in [20] it was 82%; in [16], 21%; in experiment [19], 27%.
Regarding `CN(C)S(=O)(=O)c1ccc2c(c1)/C(=C/c1cc3c([nH]1)CCCC3)C(=O)N2`, the residual activity stood at 53% in experiment [1]; 47% in experiment [2]; 47% in experiment [3]; 63% in experiment [4]; 97% in experiment [5]; 100% in [6]. Besides, the residual activity worked out at 88% in experiment [7]; 94% in experiment [8]; 98% in experiment [9]; 95% in [10]; 91% in experiment [11]; 73% in experiment [12]. Moreover, the residual activity in experiment [14] was 86%; in experiment [15], 80%; in [20], 45%; in experiment [16], 51%; in [17], -2%; in experiment [18], -1%. Also, the residual activity in experiment [19] stood at 4%.
